Bioassay records deposited in PubChem by National Center for Advancing Translational Sciences (NCATS).
PGK inhibitor – qHTS Assay to Find Inhibitors of Phosphoglycerate Kinase | PGK/GAPDH coupled, Kinase-Glo luminescence, 60 min | Potency, µM (titrated, usually from 57.5 µM), for inactives: at the highest dose activity change, negative = inhibition, actives largely listed as inhibitors | 0.043% of 380,000 active | AID 602233, 2012; further: nearly all actives have a fitted effect of over 60% in size
Target sequence (P07378 whole entry, looked up): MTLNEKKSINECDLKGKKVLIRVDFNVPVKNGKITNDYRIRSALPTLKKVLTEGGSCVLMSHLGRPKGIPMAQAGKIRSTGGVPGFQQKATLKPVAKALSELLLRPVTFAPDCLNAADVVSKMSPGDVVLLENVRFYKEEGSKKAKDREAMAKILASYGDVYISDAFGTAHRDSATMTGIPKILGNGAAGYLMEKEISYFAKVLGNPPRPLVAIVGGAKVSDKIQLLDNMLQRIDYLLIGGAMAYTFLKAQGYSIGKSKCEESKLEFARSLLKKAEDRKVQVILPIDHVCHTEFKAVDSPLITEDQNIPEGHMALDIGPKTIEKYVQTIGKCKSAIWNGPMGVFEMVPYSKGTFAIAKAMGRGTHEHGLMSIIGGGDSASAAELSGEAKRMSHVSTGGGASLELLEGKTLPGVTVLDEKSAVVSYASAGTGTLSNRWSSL
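Luminescent ATP detection (Kinase-Glo Plus) follows a 60-minute room-temperature incubation, with wells lacking PGK as controls. Buffer: 100 mM TEA (pH 7.6), 5 mM MgCl2, 0.01% Tween-20. Coupling enzyme GAPDH (100 nM final) supplies unstable 1,3-BPG in-well.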
Pin1 inh – qHTS Assay to Find Inhibitors of Pin1 | 0.009% of 390,000 active | Pin1 FP peptide displacement, HiFluor488, 10 min | Potency, µM (top dose mostly 115 µM), for inactives: at the top dose activity, negative = inhibition, hits mostly inhibitors | Peptidyl-prolyl cis-trans isomerase NIMA-interacting 1 (Homo sapiens), Q13526; active means well fitted inhibition curve with a large enough effect in the polarisation, with a control signal flat, not every such curve was filed as active; inconclusive means small, poorly fitted or top-dose-only effect, or effect the other way, or a change in a side signal; inactive means no such curve, though single readings can be large or run the other way; the % refers to the polarisation
Target sequence (Q13526 whole entry, looked up): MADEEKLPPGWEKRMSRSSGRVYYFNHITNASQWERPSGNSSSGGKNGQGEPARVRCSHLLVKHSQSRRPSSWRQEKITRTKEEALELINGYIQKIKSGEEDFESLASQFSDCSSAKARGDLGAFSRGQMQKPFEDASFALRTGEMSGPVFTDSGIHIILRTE
Tb PFK block – qHTS Assay to Find Inhibitors of T. brucei phosphofructokinase; Potency, µM (series often up to 57.5 µM), for the others: at the highest dose activity, negative = inhibition, actives largely listed as inhibitors; T. brucei PFK, ADP-Glo luminescence; AID 485367, 2010; 0.17% of 330,000 active; ATP-dependent 6-phosphofructokinase (Trypanosoma brucei brucei), O15648;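 further: 0% = uninhibited 1x PFK enzyme wells and -100% = no-enzyme wells; nearly all actives have a fitted effect of over 60% in size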
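Compounds were pin-transferred as a titration series up to 57 uM into substrate buffer (0.5 mM F6P, 0.1 mM ATP, pH 8.0), then 1.25 nM PFK was added and reactions ran 45 min before ADP-Glo detection.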
VDR inhibitor – Inhibitors of the vitamin D receptor (VDR): qHTS; Vitamin D3 receptor (Homo sapiens), P11473; VDR-SRC2-3 peptide fluorescence polarization, 2 h; Potency, µM, for the others: max response, negative = inhibition, usual class: inhibitors; 0.93% of 400,000 active
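Compounds are added to VDR with labelled SRC2-3 coactivator peptide and held 2 h at room temperature. Inhibition of the VDR–peptide interaction is then read as a change in fluorescence polarization.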
GLS inh – qHTS for Inhibitors of Glutaminase (GLS); Potency, µM (titrated, usually from 45.5 µM), without a hit: at the highest dose activity change, negative = inhibition, actives largely listed as inhibitors; GLS enzymatic activity, qHTS titration; Glutaminase kidney isoform, mitochondrial (Homo sapiens), O94925; 0.21% of 410,000 active
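hKGA in 45 mM KH2PO4 (pH 8.2), 0.02% Tween-20 with compound, then 1mM L-Glutamine (stock as added) plus glutamate oxidase/HRP/Amplex red coupling mix. Fluorescence read initially and after 30 min at RT; signal change reflects glutamate formation.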
Active calls of the source: *; i = inactive; ? = inconclusive; / = not tested or not shown; [ ] = dose if it differs, or a comment. Compounds with a hit are over-represented: about 1.1% of the library has one in this group of screens. Unless noted, the call rests on the fitted dose curve; in most records, active means well fitted curve in the direction sought with a large enough effect; inconclusive means small, poorly fitted or top-dose-only effect, or another doubt; inactive means no such curve, though single readings can be large; an effect the other way counts as inactive or inconclusive. Unless noted, on the % scale 0 is the no-effect control and ±100 the full control effect; potency means the concentration at half of the fitted maximal effect.

SMILES	PGK inhibitor	Pin1 inh	Tb PFK block	VDR inhibitor	GLS inh
CCC(C)C(N)C1=NC(C(=O)N[C@@H](CC(C)C)C(=O)N[C@H](CCC(=O)[O-])C(=O)N[C@H](C(=O)N[C@H]2CCCCNC(=O)[C@H](CC(N)=O)NC(=O)[C@@H](CC(=O)[O-])NC(=O)[C@H](Cc3cnc[nH]3)NC(=O)[C@@H](Cc3ccccc3)NC(=O)[C@H]([C@@H](C)CC)NC(=O)[C@@H](CCCN)NC2=O)[C@@H](C)CC)CS1.[Zn+2] (stereo partly specified)	28µM*	20µM*	/	?	?
Cc1c(Cl)cccc1NC(=S)NC1CC1	1%	14%	-4%	-25%	6%
N#C/C(=C\c1ccccc1)C(=O)N(c1ccccn1)C1CCCCC1	-8%	13%	3%	25µM*	-28%
Cc1cc(Cl)ccc1N1C(=O)CC(NNC(=O)c2cccnc2)C1=O (stereo unspecified)	2%	2%	0%	6%	7.1µM*
Cc1ccc(NCc2cc3cc4c(cc3n(CC(=O)Nc3ccc(C)cc3)c2=O)OCCO4)cc1	1%	?	/	5%	?
CC(=O)N1CC[n+]2c(-c3ccc(Cl)cc3)csc21	-5%	-11%	-25%	20µM*	55%
Cc1ccccc1N1C(S)=C(C#N)C(=O)NC1c1cccs1 (stereo unspecified)	6%	0%	-1%	22µM*	-19%
O=C1/C(=C\c2cccs2)CCC/C1=C/c1cccs1	/	/	/	40µM*	-2%
CNc1ccnc(-c2c(C)noc2C)n1	/	/	/	8%	/
Cn1c(=O)c2c([nH]c(=S)n2Cc2ccc(Cl)cc2)n(C)c1=O	-11%	-2%	-7%	79µM*	?
O=C(OCC1OC(OC(=O)c2cc(O)c(O)c(OC(=O)c3cc(O)c(O)c(O)c3)c2)[C@@H](OC(=O)c2cc(O)c(O)c(OC(=O)c3cc(O)c(O)c(O)c3)c2)C(OC(=O)c2cc(O)c(O)c(OC(=O)c3cc(O)c(O)c(O)c3)c2)C1OC(=O)c1cc(O)c(O)c(OC(=O)c2cc(O)c(O)c(O)c2)c1)c1cc(O)c(O)c(OC(=O)c2cc(O)c(O)c(O)c2)c1 (stereo partly specified)	/	/	/	13µM*	28%
C=CCOc1c(Cl)cc(CNc2ccc(N(C)C)cc2)cc1OC	-2%	4%	-2%	2.2µM*	49%
Cc1cc(C)nc(SCC(=O)NC2=NN=C(c3ccc(Br)cc3)CS2)n1	-2%	1%	2%	45µM*	11%
NC(=O)n1c(O)c(C(=O)c2cccs2)c2cc(Cl)ccc21	/	/	/	45µM*	13%
O=C(CCCOc1ccccc1)Nc1ccccc1C(F)(F)F	0%	1%	-4%	0%	-7%
O=C1C(Cl)=C(N2CCOCC2)C(=O)N1c1ccccc1Cl	-9%	12%	2%	45µM*	0%
COc1ccc(C2Cc3ccccc3C(=O)N2Cc2ccccc2)cc1COc1ccc(NC(C)=O)cc1 (stereo unspecified)	/	46%	/	/	/
C[C@H](O)[C@@H]1C(=O)N2CCc3ccc(-c4ccccc4)cc3[C@@H]2C[C@@H]1N(C)C(=O)Nc1cc(Cl)cc(Cl)c1	-1%	4%	/	-14%	-1%
CCOC(=O)CCN(C(=S)Nc1ccccc1)C1CCCCC1	-3%	-1%	/	?	-19%
c1ccc2c(c1)Sc1ccccc1N2CCN1CCCC1	/	/	/	4%	8%
N#CC(C#N)=C1C(=O)N(CCN2CCCCC2)c2ccccc21	-1%	2%	-12%	13%	11%
COC/C=C/C1=CC2=CC(=O)C(C)(OC(=O)c3cnc4ccccc4n3)C(=O)C2=CN1c1ccc(CO)cc1 (stereo unspecified)	/	/	4.8µM*	/	/
C#CCOc1c(Br)cc(/C=C2/C(=O)ON=C2C)cc1OCC	-8%	-2%	2%	?	-7%
CCOC(=O)/C(C#N)=C\c1cn(C)c2ccccc12	4%	1%	-3%	-15%	0%
O=C(/C=C/c1ccccc1O)c1ccc(Cl)cc1	i	0%	-2%	35µM*	26%
SMILES	PGK inhibitor	Pin1 inh	Tb PFK block	VDR inhibitor	GLS inh
CCc1ccc(NCc2cc3cc4c(cc3n(CC(=O)Nc3ccccc3C)c2=O)OCCO4)cc1	3%	-16%	/	3%	11µM*
O=C(c1ccccc1)c1ccc(O)c(O)c1O	?	-21%	/	8%	10µM*
COc1ccc(/C=C2\CCc3c2nc2ccccc2c3C(=O)O)cc1OC	-13%	?	1%	-11%	11µM*
O=S(=O)(O)c1ccc2c(N=Nc3ccc(S(=O)(=O)O)c4ccccc34)c(O)c(S(=O)(=O)O)cc2c1	/	/	/	-3%	0%
Cc1ccc(CNC(=O)CSc2nc3c(sc4ccccc43)c(=O)n2CCCOC(C)C)cc1	-1%	2%	/	-11%	12%
COc1ccc(N2C(=O)NC3CC2(C)Oc2ccc(Cl)cc23)cc1OC (stereo unspecified)	-6%	-1%	3%	9%	0%
COc1ccc(CCN2C(=S)NC3CC2(C)Oc2ccc([N+](=O)[O-])cc23)cc1OC (stereo unspecified)	-1%	13%	1%	-7%	10µM*
Cc1noc(C)c1-c1cc(N(C)C)ncn1	/	/	/	1%	/
Cc1cn(CC(=O)NCCc2c[nH]c3ccccc23)c(=O)[nH]c1=O	i	-7%	/	-11%	12%
O=C(CN1C(=O)CC(c2ccco2)Sc2ccccc21)Nc1ccc(Br)cc1 (stereo unspecified)	-2%	7%	/	-3%	-13%
CCOC(=O)CN1C(=O)S/C(=C/c2ccc(N3CCCCC3)o2)C1=O	-8%	?	-17%	-14%	-13%
Cc1ccccc1-c1n[nH]c(=S)n1/N=C/C=C/c1ccco1	-16%	/	-6%	71µM*	-12%
CCOC(=O)C1=C(O)/C(=C/c2ccc(-c3ccccc3C(=O)O)o2)SC1=Nc1ccc(C)cc1	-13%	27%	-2%	79µM*	?
COc1ccc2cc(S(=O)(=O)N3CCCC(C)C3)ccc2c1 (stereo unspecified)	-9%	-5%	0%	89µM*	-29%
COc1ccc(C(=O)O/N=C(\N)c2ccccn2)cc1	11µM*	-2%	15µM*	3%	1%
Cc1ccc(S(=O)(=O)N(C)C)cc1NC(=O)C(C)N(C)CCOc1ccc(Cl)cc1 (stereo unspecified)	-3%	0%	-4%	-14%	7%
NC(=O)C[C@H](NC(=O)Cc1ccc(O)cc1O)C(=O)O	/	/	/	-6%	/
COC[C@H]1OC=C[C@@H](OC)[C@@H]1OC	/	/	/	3%	/
Cc1noc(C)c1-c1nc(N(C)Cc2ccco2)c2ccccc2n1	/	/	/	28µM*	/
CCc1ccc(-c2csc3[n+]2CCN3C(C)=O)cc1	/	0%	?	25µM*	11%
COCCNc1ncnc2ccc(-c3ccc(N(C)C)cc3)cc12	/	/	/	40µM*	/
COc1cc(/C=C2\N=C(C)OC2=O)cc(OC)c1OC	-8%	-1%	2%	40µM*	13%
Cc1cc(C(=O)Nc2nc(-c3ccccn3)cs2)ccc1[N+](=O)[O-]	-9%	2%	-3%	-4%	-5%
O=C(N/N=C/c1ccc(O)c(O)c1)c1cccc(S(=O)(=O)N2CCCCC2)c1	-10%	-7%	-18%	-20%	7.1µM*
Cc1c(Cl)cccc1NC(=S)Nn1cnnc1	-2%	10%	-9%	79µM*	36%
CCOC(=O)c1c(/N=C/c2ccc(C)cc2O)sc2c1CCN(C)C2	-4%	5%	-3%	10%	10µM*
